# Results taken from PubChem BioAssay (Tox21).
# Results filed as inconclusive are left out. A number with no mark means an inactive call. Calls of active or inactive are those of the source. Calls come from the whole dose curve; as a rule, active = well fitted activation curve with a large enough effect in the repeat runs; inconclusive = weak or mixed curves; inactive = flat fitted curve, though single readings scatter.
# Assay: A CellTox Green Cytotoxicity Assay to monitor cytotoxicity in HepG2 cells - 40 hour (AID 1224879); note: nearly all actives have a fitted effect of over 40% in size
# Conditions: CellTox Green fluorescence; series mostly up to 76.8 µM; cytotoxicity increase: at the top concentration
# Excerpt: National Center for Advancing Translational Sciences [NCATS]
# NIH Chemical Genomics Center [NCGC]
# U.S. Environmental Protection Agency [EPA]
# National Institutes of Environmental Health Sciences [NIEHS]
# National Toxicology Program [NTP]
# Cell-based models are critical for drug discovery. Determining the natural cytotoxic effects resulting from test compounds is an essential research activity. A CellTox Green Cytotoxicity Assay to monitor cytotoxicity in real time of continues cell culture during 40 hours of the compound treatment was used to screen Tox21 10K library compounds in HepG2 cells. CellTox Green Cytotoxicity Assay is a nonlytic, homogeneous, biofluorescent method to measure cytotoxicity in cell culture after experimental manipulation. The assay system uses a proprietary asymmetric cyanine dye that is excluded from viable cells but preferentially stains the dead cell's DNA. […] Viable cells produce no appreciable increases in fluorescence. Therefore, the fluorescence signal produced by the binding interaction with dead cell DNA is proportional to cytotoxicity.
# The mixture of HepG2 cell suspension and reagents were dispensed at 600cells/6 ul/well in 1536-well tissue culture treated black solid bottom plates using a Multidrop dispenser. After the assay plates were incubated at a 37 C/5% CO2 incubator for 5 hours, 23 nL of compounds dissolved in DMSO, positive and negative controls was transferred to the assay plate by a pintool work station. The plates were incubated at 37 C for 40 hours. The fluorescence intensity were measured at 0h, 8h, 16h, 24h, 32h and 40h time points using ViewLux plate reader during compound treatment.
# % is set by controls: 0 for no effect and ±100 for the full control effect; potency is the fitted concentration of half-maximal effect.
Structure (SMILES),cytotoxicity increase,Potency
ClC1=C(Cl)[C@]2(Cl)[C@@H]3[C@@H](Cl)[C@H](Cl)C[C@@H]3[C@@]1(Cl)C2(Cl)Cl,-0.087%,–
CCCOCC(=Nc1ccc(Cl)cc1C(F)(F)F)n1ccnc1,–,43.6 µM (active)
O=c1[nH]c2ccccc2n1CCCN1CCC(n2c(=O)[nH]c3cc(Cl)ccc32)CC1,–,23.9 µM (active)
CC(C)CCCCCOC(=O)c1ccccc1C(=O)OCCCCCC(C)C,-0.993%,–
BrC(Br)Br,2.71%,–
CC[C@H]1C[C@@H]2C[C@H]3c4[nH]c5ccc(OC)cc5c4CCN(C2)[C@@H]13,–,54 µM (active)
CS(=O)(=O)c1ccc(C(=O)C2C(=O)CCCC2=O)c([N+](=O)[O-])c1,–,2.23 µM (active)
CC(C)C(=O)Cl,-9.28%,–
COc1cc(N)c(Cl)cc1C(=O)NC1CN2CCC1CC2 (stereo not given),0.559% [at 35.3 µM],–
CC(C)(C)c1ccc(CSc2cnn(C(C)(C)C)c(=O)c2Cl)cc1,–,43.6 µM (active)
O=C1NCN(c2ccccc2)C12CCN(CC1COc3ccccc3O1)CC2 (stereo not given),22.1% [at 35.3 µM],–
O=C(CCl)C(Cl)Cl,–,49.4 µM (active)
CCCCCCCCCCCCCCCC[n+]1ccccc1,–,15.5 µM (active) [middle of 4 runs]
FC(Cl)(Cl)Cl,0.183%,–
ClC(Cl)=C(Cl)Cl,1.74%,–
O=C(O)COc1nc(Cl)c(Cl)cc1Cl,-0.984%,–
OC(Cc1ccccc1Cl)(Cn1cncn1)C1(Cl)CC1 (stereo not given),-1.67%,–
CCCCCCCCCC[N+](C)(C)CCCCCCCCCC,–,8.71 µM (active)
CCOc1cc(C(C)(C)C)ccc1C1COC(c2c(F)cccc2F)=N1 (stereo not given),-0.126% [at 35.3 µM],–
CCOC(=O)C1(c2ccccc2)CCN(CCC(C#N)(c2ccccc2)c2ccccc2)CC1,-13.6% [at 35.3 µM],–

Structure (SMILES),cytotoxicity increase,Potency
O=[N+]([O-])c1cc(Cl)ccc1Cl,-17%,–
CCCN(CCC)c1c([N+](=O)[O-])cc(S(N)(=O)=O)cc1[N+](=O)[O-],–,11 µM (active)
CCC[CH2][Sn]([CH2]CCC)([CH2]CCC)[O]C(=O)c1ccccc1,–,0.549 µM (active)
N#Cc1ccccc1Cl,-0.005%,–
C[C@H]1O[C@@H](O[C@H]2[C@@H](O)C[C@H](O[C@H]3[C@@H](O)C[C@H](O[C@H]4CC[C@@]5(C)[C@H](CC[C@@H]6[C@@H]5CC[C@]5(C)[C@@H](C7=CC(=O)OC7)CC[C@]65O)C4)O[C@@H]3C)O[C@@H]2C)C[C@H](O)[C@@H]1O,–,inactive
CCOC(=O)CC(=O)CCl,9.72%,–
C[C@H]1CC[C@@H]2[C@@H](C)[C@H]3[C@H](C[C@H]4[C@@H]5CC=C6CC(O[C@@H]7O[C@H](CO)[C@H](O)[C@H](O[C@@H]8O[C@H](CO)[C@@H](O)[C@H](O)[C@H]8O)[C@H]7O[C@H]7O[C@@H](C)[C@H](O)[C@@H](O)[C@H]7O)CC[C@]6(C)[C@H]5CC[C@]34C)N2C1 (stereo not given in full),–,22.6 µM (active)
CCC(C)c1cc(C(C)(C)C)cc(-n2nc3ccccc3n2)c1O (stereo not given),1.99% [at 35.3 µM],–
C[C@@H]1O[C@@H](O[C@@H]2C=C3CC[C@@H]4[C@H](CC[C@]5(C)[C@@H](c6ccc(=O)oc6)CC[C@]45O)[C@@]3(C)CC2)[C@H](O)[C@H](O)[C@H]1O,-10.7% [at 35.3 µM],–
[Hg+2].[I-].[I-],–,6.16 µM (active)
Cc1ccc(CCl)cc1,3.98%,–
N#CC(Cl)Cl,–,1.2 µM (active)
NC(=O)CCl,1.37%,–
CCOCn1c(-c2ccc(Cl)cc2)c(C#N)c(Br)c1C(F)(F)F,–,12.3 µM (active)
CCOP(=S)(OCC)OC(Cl)C(Cl)(Cl)Cl (stereo not given),20.3%,–
CCCCCCCCCBr,-11.2%,–
CC(C)CC(C)(c1ccc(O)cc1)c1ccc(O)cc1,–,43.8 µM (active)
CCOCCOC(C)=O,-3.62%,–
c1ccc2c(c1)OCC(C1=NCCN1)O2 (stereo not given),26.7% [at 35.3 µM],–
O=C(Cl)c1ccc(Cl)cc1,-10%,–
